Screening results deposited in PubChem by several laboratories.
A selection: hits, their analogues and other compounds. The true share with any hit is near 3.8%.
NALP1 yeast inh = NALP1 inflammasome inhibitors in reconstituted yeast, colorimetric, S. cerevisiae, triplicate retest; inhibition, % at 10 µM; 280,000 tested, 0.61% active; S. cerevisiae NALP1/ASC/caspase-1 growth, X-gal OD620, 72 h; in the data active = inhibition mostly above about 24%, no sharp cut-off; inactive = mostly below about 32%
HSP90 inh = HSP90 inhibitors, primary screen, cell lysate, luminescence. Heat shock protein HSP 90 (rabbit reticulocyte lysate; luciferase refolding). Rabbit reticulocyte lysate, luciferase refolding luminescence, 3 h. inhibition, % at 5.6 µM. 290,000 tested, 0.91% active;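 active = inhibition above the screen-wide mean plus 3 SD, computed separately per campaign, cut at about 16% in these data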;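 also: 0% = DMSO wells and 100% = 60 µM geldanamycin wells; inhibitors lower the luminescence because luciferase stays unfolded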
pCIP destab = p/CIP-EGFP fusion destabilizers, primary screen, fluorescence, F442A cells. decrease of EGFP signal, % at 10 µM. 16 h. 290,000 tested, 0.01% active. Q05BA5;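 active = EGFP signal decrease of at least 30% at 10 µM or well 3 SD below plate mean, unless failing retest; inactive = the rest, including hits failing retest or dose response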
Hsp70 act = Hsp70 transcriptional activators, primary screen, cell-based, HeLa, Hsp70 promoter luciferase, luminescence, 10 µM. HeLa Hsp70 promoter luciferase reporter; scaled: vehicle 0, proteasome-inhibitor control 100%. activation, % at 10 µM. 200,000 tested, 0.04% active;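 active = activation above the mean across all tested compounds plus 3 SD, cutoff set per campaign, cut at about 5.5% in these data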;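 also: 100% = MG132 at 30 µM as the positive control and 0% = DMSO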
HSF1 inhib = HSF1 inhibitors in luciferase reporter cells, primary screen, cell-based, NIH3T3, luminescence. NIH3T3-HGL HSE-luciferase, MG132-induced, luminescence 8 h; stronger effect = lower value. activity change, negative = inhibition, % at 7.5 µM (by protocol). 300,000 tested, 0.77% active. AID 2098, 2009;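 active = more than half of replicate wells show activity change below -50%, luminescence cut by over half; inconclusive = some wells, but at most half, below -50%; inactive = no replicate well below -50%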;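 also: luciferase reports HSF-1 transcriptional activity via heat shock element; 0% = median of DMSO wells and -100% = zero luminescence signal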
HSF1 activator = HSF-1 activators, primary screen, NIH3T3-HGL cells, MG132 stress, luminescence, single point; 300,000 tested, 1.7% active; activation, % at 9 µM; AID 504408, 2011; NIH3T3-HGL HSF-1 luciferase reporter, 8 h; 100% = twice DMSO control signal;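 active = mean replicate activation of at least 50% with a set share of replicates each reaching 50%; inconclusive = only one of those two conditions met; inactive = mean below 50% and too few replicates reaching it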;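 also: 0% = median of the neutral control wells and 100% = twice that signal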
HSP90 inh confirm = HSP90 inhibitors, confirmation, cell lysate, luminescence. inhibition, % at 5.9 µM. rabbit reticulocyte lysate, luciferase refolding luminescence, 3 h. AID 1846, 2009. 2,300 tested, 64% active. shares compounds with HSP90 inh; in the data active = inhibition above about 18%;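 also: 0% = vehicle wells and 100% = reference inhibitor wells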
luciferase ctr = firefly luciferase inhibitors, HSP90 counter-screen, confirmation, artefact control for HSP90 inhibitor project, biochemical, luminescence, triplicate; shares compounds with HSP90 inh; purified native firefly luciferase; inhibition, % at 5.9 µM; 2,300 tested, 48% active; AID 1847, 2009;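 active = inhibition above the mean inhibition of all tested sample wells plus 3 SD, cut at about 10% in these data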;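 also: 0% = DMSO with luciferase and 100% = wells lacking luciferase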
Target sequence (P08659 whole entry, looked up): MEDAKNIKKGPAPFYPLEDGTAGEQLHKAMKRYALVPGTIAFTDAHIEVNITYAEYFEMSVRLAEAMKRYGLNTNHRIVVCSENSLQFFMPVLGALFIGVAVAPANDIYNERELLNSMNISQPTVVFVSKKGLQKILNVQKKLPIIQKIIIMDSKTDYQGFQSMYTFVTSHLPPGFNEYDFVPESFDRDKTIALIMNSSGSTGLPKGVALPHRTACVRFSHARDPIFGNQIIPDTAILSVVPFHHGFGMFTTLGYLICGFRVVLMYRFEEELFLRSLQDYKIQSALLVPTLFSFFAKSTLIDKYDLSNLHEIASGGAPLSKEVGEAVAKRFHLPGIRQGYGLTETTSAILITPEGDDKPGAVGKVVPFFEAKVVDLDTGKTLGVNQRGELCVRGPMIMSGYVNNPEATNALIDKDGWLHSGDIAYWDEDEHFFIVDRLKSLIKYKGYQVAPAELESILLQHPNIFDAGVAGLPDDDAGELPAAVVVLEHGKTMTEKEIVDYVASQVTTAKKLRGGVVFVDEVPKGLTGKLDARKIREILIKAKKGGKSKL
* marks the source's active call; other numbers are inactive results; ? = inconclusive; nt = no result shown.

SMILES	NALP1 yeast inh	HSP90 inh	pCIP destab	Hsp70 act	HSF1 inhib	HSF1 activator	HSP90 inh confirm	luciferase ctr
Cc1cc(C)nc(NC(=O)c2ccc3c(c2)OCO3)c1	12	1	-7	0	19	12	nt	nt
CC1=CC(=C2C(=O)c3ccccc3C2=O)C=C(C)N1Cc1ccco1	15	2	-7	0	19	38	nt	nt
C/C(=N\NC(=O)c1ccccc1O)c1cccs1	9	23*	-1	0	5	30	40*	44*
O=C(Nc1ccccc1N1CCCC1)c1ccc([N+](=O)[O-])o1	24	-1	7	nt	19	34	nt	nt
Cc1cccc(NC(=O)CSc2nc3ccc(NC(=O)CSc4nnnn4-c4ccccc4)cc3s2)c1C	8	55*	3	0	nt	nt	22*	-9
Cc1nc(NCCc2ccccc2)c2oc3ccccc3c2n1	20	6	2	0	-1	-4	nt	nt
Cc1c(NC(=O)c2cc(-c3ccc(Cl)cc3)on2)c(=O)n(-c2ccccc2)n1C	3	-3	2	nt	-2	4	nt	nt
O=C(c1ccc(Cl)cc1)N1CCc2ccccc21	-70	18*	4	nt	12	16	-9	-14
CC(C)c1ccc(OCc2ccc(C(=O)NN3CCN(C)CC3)o2)cc1	7	19*	-3	0	32	37	18*	-13
O=C(NCc1ccccc1)c1c[nH]c2ccc(S(=O)(=O)Nc3ccc4c(c3)OCCO4)cc2c1=O	-5	4	-9	0	-12	-13	nt	nt
COc1ccc(-c2csc(-c3ccc(C(=O)O)cc3)n2)cc1	2	19*	13	0	13	43	39*	0
COc1ccc(CCNC(=O)c2ccc3c(c2)NC(=O)CS3)cc1OC	4	-3	-6	nt	-2	-14	nt	nt
Cc1ccc(-c2nc(-c3nccc4ccccc34)oc2-c2ccccc2)cc1	-13	23*	-1	nt	28	54*	41*	46*
N/C(=N\OCc1ccc([N+](=O)[O-])cc1)c1ccccn1	-9	84*	10	0	-43	-48	91*	86*
Cc1ccc(NS(=O)(=O)c2c(C)[nH]c(C)c2C(=O)N2CCCCC2)c(Br)c1	6	-2	0	nt	4	6	nt	nt
CCOc1ccc(-c2nnc(SCC(=O)O)n2Cc2ccccc2)cc1	3	-2	-6	nt	5	-1	nt	nt
Cc1occc1-c1nnc(SCCNCCO)o1	-2	-3	2	0	-7	-7	nt	nt
Cc1ccc2c(C)c(C(=O)N(Cc3ccncc3)CC3CCCO3)oc2c1C (configuration not stated)	16	0	-15	nt	-1	-7	nt	nt
Cc1ccc(C(=O)NCC(=O)OC(C)C(=O)Nc2ccc(N3CCOCC3)cc2)s1 (configuration not stated)	-8	20*	-8	nt	3	-2	-4	-13
Cc1[nH]n(-c2ccccc2)c(=O)c1N=Nc1ccc(C(N)=O)cc1	-14	25*	3	nt	-1	-9	39*	-5
COc1ccc(CCNC(=O)COc2ncnc3ccccc23)cc1OC	8	62*	-30	0	-4	-7	-6	-11
CCC/C=N/Nc1nc2ccccc2s1	4	20*	-5	0	15	?	11	2
Cc1ccc2c(c1)Cc1nc3ccccc3nc1-2	41	27*	10	0	7	21	71*	63*
Cn1cccc1-c1cc(C(=O)N/N=C/c2ccc(Cl)cc2)[nH]n1	4	19*	-4	nt	-5	-3	2	-5
COC(=O)c1ccc(NC(=O)C[n+]2ccccc2C)cc1	9	20*	-9	nt	-1	-1	1	-4
SMILES	NALP1 yeast inh	HSP90 inh	pCIP destab	Hsp70 act	HSF1 inhib	HSF1 activator	HSP90 inh confirm	luciferase ctr
c1ccc2c(N3CCCCC3)nc(N3CCCC3)nc2c1	3	2	3	0	-10	-13	nt	nt
CN1CCc2c(sc(NC(=O)c3ccc([N+](=O)[O-])o3)c2C(N)=O)C1	12	4	-28	nt	2	-18	nt	nt
Cc1ccc(NC(=O)CCl)cc1S(=O)(=O)N1CCCCCC1	-5	2	-17	0	-2	-8	nt	nt
Cn1ncc([N+](=O)[O-])c1C(=O)Nc1cccc2ccccc12	7	1	-20	nt	-6	-2	nt	nt
O=S(=O)(NCCC1=CCCCC1)c1ccc(OC(F)(F)F)cc1	nt	nt	nt	nt	7	-3	nt	nt
Cc1nc(SCc2cccc(C(=O)O)c2)nc2c1CCCC2	9	18*	-10	0	-27	-33	47*	18*
O=C(O)c1cccc(N/N=C/c2cccc3ccccc23)c1	25	63*	-26	nt	-2	-13	87*	90*
Cc1ccc(NCC(=O)c2ccc(C)cc2)cc1	14	22*	-8	nt	10	20	5	-12
O=C(CN(Cc1cccs1)C(=O)CNS(=O)(=O)c1ccccc1)NC1CCCC1	-1	-5	-7	0	0	9	nt	nt
C=CCc1cccc2cc(C(=O)NNC(=O)c3ccncc3)c(=O)oc12	-6	-6	0	0	-2	-4	nt	nt
COc1ccc(C(=O)C2CCCN(Cc3c(F)ccc(F)c3F)C2)c(OC)c1 (configuration not stated)	12	4	-5	nt	10	34	nt	nt
CC(C)(C)C(=O)Nc1cccc(S(=O)(=O)NC2=NCCC2)c1	nt	nt	nt	nt	-7	-10	nt	nt
Cc1[nH]n(-c2ccccc2)c(=O)c1N=Nc1ccc(C(=O)O)cc1	5	36*	-10	nt	-7	3	34*	-17
S=C(Nc1ccc(Br)cc1Cl)N1CCN(c2ccccn2)CC1	16	0	-2	nt	6	16	nt	nt
CCN(C(=O)c1ccco1)C1C2CC3CC(C2)CC1C3 (configuration not stated)	8	1	-5	nt	-13	-2	nt	nt
O=C(CSc1ncccc1C(=O)O)c1ccc2ccccc2c1	10	96*	-4	0	9	39	93*	-10
Cc1cccc(NC(=O)COc2coc(CN3CCN(c4ccccc4)CC3)cc2=O)c1C	nt	nt	nt	nt	-2	10	nt	nt
COc1ccc(NC(=O)c2csc(Cc3ccc(Cl)cc3)n2)cc1	12	-4	-9	0	22	37	nt	nt
Cc1c(Cl)cccc1Nc1nc(N)nc(CSc2nc3ccccc3s2)n1	18	-2	-13	0	9	12	nt	nt
